Bioassay records as filed in PubChem.
Shown are actives, neighbours in structure and some others; about 2.1% of the full set was active somewhere.
HUVEC tox IL1B = HUVEC cytotoxicity counter-screen, IL-1B stimulated. HUVEC cell count loss, Hoechst imaging. cell count reduction, % at 2 µM. 94,000 compounds, 0.41% hits. AID 845;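 active = cell count reduction more than 3 SD above the screen-wide mean, cut at about 70% in these data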
IL1B NFkB pot = enhances IL-1B driven NFkB nuclear translocation; HUVEC IL-1B NFkB p65 nuclear translocation imaging; activation, % at 2 µM; 94,000 compounds, 0.3% hits; AID 819;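 active = activation above 40%, about the mean plus 3 SD, also judged a hit on visual image review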;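 also: percent activation is computed from the nuclear over cytoplasmic p65 intensity ratio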
PLAP activator = activators of human placental alkaline phosphatase; 96,000 compounds, 1.2% hits; AID 696; purified PLAP enzyme, luminescent substrate read-out; hits give high values; activation fold at 20 µM; P05187; in the data active = activation fold above about 2
IL1B NFkB inh = blocks IL-1B driven NFkB nuclear translocation in HUVEC cells; HUVEC IL-1B NFkB p65 nuclear translocation imaging; inhibition, % at 2 µM; 94,000 compounds, 0.43% hits; AID 796;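 active = inhibition above about 30% together with a positive call from visual inspection of the well image, limit read from the data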;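 also: nuclear over cytoplasmic p65 intensity ratio measured by imaging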
TNAP act DEA = activators of human TNAP at intermediate phosphate acceptor; P05186; purified TNAP, CDP-star luminescence, 100 mM DEA, 30 min; hits give high values; scale: 0 levamisole-inhibited, 1 vehicle-only enzyme; activation factor at 20 µM; 64,000 tested, under 10 active;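 active = activation factor of at least 2 at 20 µM, relative to controls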
Target sequence (P05186 whole entry, looked up): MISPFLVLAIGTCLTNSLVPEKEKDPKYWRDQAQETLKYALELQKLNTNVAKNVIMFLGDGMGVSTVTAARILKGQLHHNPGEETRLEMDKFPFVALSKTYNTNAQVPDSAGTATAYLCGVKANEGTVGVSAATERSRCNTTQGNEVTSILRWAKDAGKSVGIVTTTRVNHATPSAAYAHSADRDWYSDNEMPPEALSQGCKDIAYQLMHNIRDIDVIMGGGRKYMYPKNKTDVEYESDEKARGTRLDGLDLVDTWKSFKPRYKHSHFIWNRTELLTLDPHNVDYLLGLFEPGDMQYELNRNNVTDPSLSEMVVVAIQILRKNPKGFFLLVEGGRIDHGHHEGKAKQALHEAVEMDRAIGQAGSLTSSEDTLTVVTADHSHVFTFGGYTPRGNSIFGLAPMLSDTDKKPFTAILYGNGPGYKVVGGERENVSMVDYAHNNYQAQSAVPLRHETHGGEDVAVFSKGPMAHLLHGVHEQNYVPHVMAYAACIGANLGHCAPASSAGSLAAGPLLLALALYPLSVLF
Of the large screens only hits and unclear results are named; the others gave an inactive call.

CCOC(=O)N1CCC(N2CCN(S(=O)(=O)c3ccc(Cl)cc3)CC2)CC1	PLAP activator 2 (no result: TNAP act DEA)
Cc1ccc(S(=O)(=O)NCCCN2CCOCC2)c(C)c1	none (no result: HUVEC tox IL1B, IL1B NFkB pot, IL1B NFkB inh)
O=C(c1cccc(F)c1F)N1CCCC1	none (no result: PLAP activator, TNAP act DEA)
COc1ccc(C2CC(=O)C=C(NC3CCCC3)C2)cc1 (configuration not stated)	none (no result: PLAP activator, TNAP act DEA)
C/C(=N/NS(=O)(=O)c1ccc(Cl)cc1)c1cccc(NC(=O)c2ccc(Cl)cc2Cl)c1	none (no result: TNAP act DEA)
Cn1c(SCC(=O)Nc2ccc3nc(SCC(=O)N4CCCC4)sc3c2)nnc1-c1ccccc1	none (no result: TNAP act DEA)
CCSc1nc(-c2cccs2)nc2c1c(=O)n(C)c(=O)n2C	none (no result: HUVEC tox IL1B, IL1B NFkB pot, PLAP activator, IL1B NFkB inh)
CC(C(=O)Nc1ncn[nH]1)N1C(=O)c2ccccc2C1=O (configuration not stated)	HUVEC tox IL1B 83 (no result: PLAP activator, TNAP act DEA)
CCOC(=O)Cc1cc(=O)[nH]c(Nc2nc3ccccc3o2)n1	none
CCN1CC(O)=C(c2nc3ccccc3s2)C1=N	PLAP activator 2.1 (no result: TNAP act DEA)
Cc1ccc(O)c(-c2cc(-c3ccccc3C)[nH]n2)c1	none
Cc1ccc(S(=O)(=O)NCCN2CCOCC2)cc1	IL1B NFkB inh 31.4 (no result: TNAP act DEA)
Cc1cccc(NC(=O)CCc2ccc(S(=O)(=O)NC3CCCCC3)cc2)c1	none (no result: TNAP act DEA)
CCC1=Nc2cc(C(=O)NCCCOC)ccc2Sc2ccccc21	PLAP activator 2 (no result: HUVEC tox IL1B, IL1B NFkB pot, IL1B NFkB inh, TNAP act DEA)
Cc1ccc(SC(C)C(=O)NCC(C)C)cc1 (configuration not stated)	none
O=S(=O)(c1ccc(N2CCC(c3ccc(Cl)cc3)=N2)cc1)N(CCO)CCO	PLAP activator 2.2 (no result: TNAP act DEA)
CCOC(=O)NCc1ccc(S(=O)(=O)Nc2c(C)cccc2C)cc1	none (no result: TNAP act DEA)
CCC1CCCCN1C(=O)CSc1nnc(-c2ccc(Cl)s2)o1 (configuration not stated)	HUVEC tox IL1B 87.2
C=CCNC(=S)NNC(=O)C(CCCC)CC(C)O (configuration not stated)	none (no result: PLAP activator, TNAP act DEA)
O=C1CC(c2ccccc2)n2nc(NS(=O)(=O)c3ccccc3)nc2N1 (configuration not stated)	PLAP activator 2 (no result: HUVEC tox IL1B, IL1B NFkB pot, IL1B NFkB inh)
Cc1cccc(N2CCN(C(=O)CCc3nc4ccccc4[nH]3)CC2C)c1 (configuration not stated)	PLAP activator 2.2 (no result: TNAP act DEA)
CCc1ccc(S(=O)(=O)NCCc2cn3ccsc3n2)s1	PLAP activator 2
CCOC(=O)c1nn(-c2ccccc2F)c(-c2ccccc2)c1C(=O)c1ccccc1	none (no result: TNAP act DEA)
CCn1c(-c2cc(-c3cc(OC)ccc3OC)nc3ccccc23)n[nH]c1=S	PLAP activator 2.3 (no result: TNAP act DEA)
COc1ccc(C(=O)/C=C/c2ccccc2F)c(OC(=O)c2ccc([N+](=O)[O-])cc2)c1	IL1B NFkB pot inconclusive (no result: TNAP act DEA)
O=C(CN1CCCCC1)Nc1nnc(-c2ccc([N+](=O)[O-])cc2)s1	none (no result: TNAP act DEA)
COc1ccc(-n2c(O)cnc2Nc2nc(C)cc(C)n2)cc1OC	PLAP activator 2.7 (no result: TNAP act DEA)
CCCCn1c(N)c(N(CC(C)C)C(=O)CN(C)Cc2cccc(OC)c2)c(=O)[nH]c1=O	none (no result: TNAP act DEA)
CC(C)c1nnc(SCC(=O)Nc2ccc3c(c2)OCO3)n1C	none (no result: PLAP activator, TNAP act DEA)
Cn1c(=O)c2c(nc(NCc3ccc4c(c3)OCO4)n2Cc2ccc(F)cc2)n(C)c1=O	IL1B NFkB inh 44.3
COc1ccc(C(c2nnnn2C2CCCC2)N2CCC(C)CC2)cc1 (configuration not stated)	none
CC(O)CNc1nc2ccccc2n1-c1ncnc2sc3c(c12)CCC3 (configuration not stated)	PLAP activator 2.7
COc1ccc(/C=N/c2oc(-c3ccccc3)cc2C#N)cc1OC	none (no result: TNAP act DEA)
Cn1c(=O)c(C(=O)Nc2ncccc2O)c(O)c2ccccc21	PLAP activator 2.2 (no result: HUVEC tox IL1B, IL1B NFkB pot, IL1B NFkB inh)
CCOc1cc(S(=O)(=O)N2CCN(Cc3ccccc3)CC2)ccc1Br	none
Clc1ccc(-c2nnc(SCc3ccon3)o2)c(Cl)c1	HUVEC tox IL1B 70 (no result: TNAP act DEA)
CCCn1cnc2cc(NCc3ccccn3)ccc21	none
CCOC(=O)N1CCC(N2C(=O)c3ccccc3C2Nc2c(C)cccc2C)CC1 (configuration not stated)	none (no result: TNAP act DEA)
COc1ccc(-c2[nH]ncc2-c2cnc(C)s2)c(O)c1	PLAP activator 2.9
Cn1cc(S(=O)(=O)N2CCN(c3cccc(C(F)(F)F)c3)CC2)c(=O)n(C)c1=O	IL1B NFkB inh 56
O=c1[nH]n2c(=O)c3c([nH]c2c1N=Nc1cccc(C(F)(F)F)c1)CCCC3	none (no result: PLAP activator, TNAP act DEA)
C/C(N)=C(/C#N)C(=O)COC(=O)c1cc(S(=O)(=O)N2CCCCC2)ccc1C	none
Cc1ccc2c(c1)[nH]c1c(N3CCN(Cc4ccccc4)CC3)ncnc12	none
CCN1CCN(C(=O)Nc2ccccc2OC)CC1	HUVEC tox IL1B 92 (no result: PLAP activator, TNAP act DEA)
O=C(CC(c1ccccc1)c1ccccc1)Nc1ncn[nH]1	PLAP activator 2.9
CCC(=O)N1CCN(c2nc3ccccc3s2)CC1	IL1B NFkB inh 37 (no result: TNAP act DEA)
COc1ccccc1NS(=O)(=O)c1cccc(C(=O)N/N=C(\C)c2ccc(-n3ccnc3)cc2)c1	PLAP activator 2 (no result: TNAP act DEA)
O=C(NCC(F)(F)F)Nc1cccnc1	HUVEC tox IL1B 90, IL1B NFkB inh 77 (no result: PLAP activator)
COc1ccc(OC)c(-n2c(-c3cc(-c4ccc(F)cc4)n[nH]3)n[nH]c2=S)c1	PLAP activator 2 (no result: TNAP act DEA)
CCCc1oc(C(=O)O)cc1CN1CCCC1	none (no result: TNAP act DEA)
Brc1cccc(-c2nnc(SCc3nc4ccccc4[nH]3)o2)c1	none
O=C(NC1(C(F)(F)F)C(=O)Nc2c1c(=O)[nH]c(=O)n2Cc1ccccc1)c1ccc(Cl)cc1Cl (configuration not stated)	none (no result: TNAP act DEA)
Cc1ccc2nc(C(O)C(O)c3nc4ccc(C)cc4[nH]3)[nH]c2c1 (configuration not stated)	PLAP activator 2.1
CCC(Sc1nc2n[nH]c(C)c2c(=N)n1-c1cccc(Cl)c1)C(=O)NCCOC (configuration not stated)	PLAP activator 2.1 (no result: TNAP act DEA)
O=C1NC(=Nc2cccc(Cl)c2)SC1Cc1cccc(Cl)c1Cl (configuration not stated)	none (no result: TNAP act DEA)
CN(C)c1nc(N)nc(/C(C#N)=C/C2CC3C=CC2C3)n1 (configuration not stated)	IL1B NFkB pot 41.7
O=C(CSc1cn(CCNC(=O)c2cccs2)c2ccccc12)NC1CCCC1	none (no result: TNAP act DEA)
CCn1c2ccc(OC)cc2c2nc3ccccc3nc21	none (no result: PLAP activator, TNAP act DEA)
Cc1n[nH]c(C)c1S(=O)(=O)N(CC(=O)NC1CCCC1)c1ccc(C(C)C)cc1	PLAP activator 2.3
CCCOc1cccc(-c2cc(-c3n[nH]c(=S)n3CC)c3ccccc3n2)c1	none (no result: TNAP act DEA)
C/C(N)=C(/C#N)C(=O)COC(=O)c1ccc(C)c(S(=O)(=O)N2CCCCC2)c1	IL1B NFkB pot 42 (no result: TNAP act DEA)
CC(C)CNc1nc2c(c(=O)n(C)c(=O)n2C)n1Cc1cccc(Br)c1	none
Cc1ccc(Nc2nnns2)cc1C	none (no result: HUVEC tox IL1B, IL1B NFkB pot, IL1B NFkB inh)
COC(=O)c1cc(OC)c(OC)cc1NC(=O)CCc1ccc(C)o1	none
CCOC(=O)C(Cc1ccccc1)NC(C)=O (configuration not stated)	HUVEC tox IL1B 92 (no result: TNAP act DEA)
COc1ccc(C(=O)c2cn[nH]c2-c2cc(Cl)ccc2O)cc1	PLAP activator 2.2
O=C(C1CC1)N1CCN(c2nc3ccccc3s2)CC1	none
